# In the supplement of paper PMC9446081:
# ± gives the standard deviation of the averaged measurements.
# Columns and labels:
# Experiment in all cases: relative enzymatic activity vs untreated control (fraction); higher = less inhibition
# Conditions in all cases: 100 µM; incubation time: 2 h at 37 C
# DNA gyrase = system: DNA gyrase
# Description: (§1)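 In vitro enzymatic inhibition assays (ProFoldin kits) for 12 purified essential E. coli enzymes or complexes, each treated with 218 active antibacterial compounds at 100 µM for 2 h at 37°C. Read-outs were fluorescence or absorbance (phosphate detection, dye binding), converted to activity via standard curves and expressed relative to untreated DMSO controls.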
# DNA helicase = DNA helicase (UniProt P0ACB1)
# Description: as §1
# DNA ligase = DNA ligase (UniProt B1XA82)
# Description: as §1
# DNA polymerase = DNA polymerase (UniProt P10443)
# Description: as §1
# DNA primase = DNA primase (UniProt P0ABS7)
# Description: as §1
# GlmU = GlmU (UniProt A7ZTU1)
# Description: as §1
# Guanlyate kinase = Guanlyate kinase (UniProt Q0TBG1)
# Description: as §1
# MurA = MurA (UniProt Q3YX52)
# Description: as §1
# MurD = target: T1, MurD (UniProt P14900)
# T1 sequence (whole entry): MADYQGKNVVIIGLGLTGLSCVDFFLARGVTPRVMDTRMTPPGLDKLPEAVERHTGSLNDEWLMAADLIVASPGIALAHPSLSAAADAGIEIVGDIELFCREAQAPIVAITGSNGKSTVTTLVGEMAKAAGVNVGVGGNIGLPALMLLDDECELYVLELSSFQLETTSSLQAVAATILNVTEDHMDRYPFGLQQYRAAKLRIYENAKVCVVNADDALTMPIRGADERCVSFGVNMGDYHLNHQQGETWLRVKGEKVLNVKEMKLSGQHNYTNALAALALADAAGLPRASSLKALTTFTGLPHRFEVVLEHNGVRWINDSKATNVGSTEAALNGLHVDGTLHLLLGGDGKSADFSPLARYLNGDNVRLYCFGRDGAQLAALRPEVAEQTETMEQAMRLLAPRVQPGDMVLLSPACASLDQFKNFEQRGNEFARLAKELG
# Description: as §1
# MurF = target: T2, MurF (UniProt P11880)
# T2 sequence (whole entry): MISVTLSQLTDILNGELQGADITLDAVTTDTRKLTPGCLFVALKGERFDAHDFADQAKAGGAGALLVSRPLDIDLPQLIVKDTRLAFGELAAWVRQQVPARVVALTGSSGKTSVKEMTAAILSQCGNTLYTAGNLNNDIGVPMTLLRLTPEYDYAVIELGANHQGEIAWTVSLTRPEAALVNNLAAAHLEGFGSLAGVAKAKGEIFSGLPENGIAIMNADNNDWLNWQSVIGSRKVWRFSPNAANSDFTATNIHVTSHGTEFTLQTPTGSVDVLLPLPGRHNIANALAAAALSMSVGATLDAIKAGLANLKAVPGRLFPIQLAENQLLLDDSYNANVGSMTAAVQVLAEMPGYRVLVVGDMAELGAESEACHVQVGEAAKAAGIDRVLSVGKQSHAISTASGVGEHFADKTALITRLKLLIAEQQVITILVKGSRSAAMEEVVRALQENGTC
# Description: as §1
# RNA polymerase = system: RNA polymerase
# Description: as §1
# MurC = MurC (UniProt C4ZRI6)
# Description: as §1
# Chain of MurA (Q3YX52 whole entry): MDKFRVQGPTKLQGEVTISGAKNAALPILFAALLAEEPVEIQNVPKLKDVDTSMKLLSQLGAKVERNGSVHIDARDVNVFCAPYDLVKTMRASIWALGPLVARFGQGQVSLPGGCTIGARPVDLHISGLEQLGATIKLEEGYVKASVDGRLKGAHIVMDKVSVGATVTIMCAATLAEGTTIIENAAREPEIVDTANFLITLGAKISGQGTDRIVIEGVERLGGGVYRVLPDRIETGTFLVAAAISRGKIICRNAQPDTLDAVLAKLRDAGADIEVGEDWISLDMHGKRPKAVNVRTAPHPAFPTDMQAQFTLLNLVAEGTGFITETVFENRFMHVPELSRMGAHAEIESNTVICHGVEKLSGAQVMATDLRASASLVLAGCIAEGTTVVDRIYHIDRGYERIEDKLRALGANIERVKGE
# Chain of DNA primase (P0ABS7 whole entry): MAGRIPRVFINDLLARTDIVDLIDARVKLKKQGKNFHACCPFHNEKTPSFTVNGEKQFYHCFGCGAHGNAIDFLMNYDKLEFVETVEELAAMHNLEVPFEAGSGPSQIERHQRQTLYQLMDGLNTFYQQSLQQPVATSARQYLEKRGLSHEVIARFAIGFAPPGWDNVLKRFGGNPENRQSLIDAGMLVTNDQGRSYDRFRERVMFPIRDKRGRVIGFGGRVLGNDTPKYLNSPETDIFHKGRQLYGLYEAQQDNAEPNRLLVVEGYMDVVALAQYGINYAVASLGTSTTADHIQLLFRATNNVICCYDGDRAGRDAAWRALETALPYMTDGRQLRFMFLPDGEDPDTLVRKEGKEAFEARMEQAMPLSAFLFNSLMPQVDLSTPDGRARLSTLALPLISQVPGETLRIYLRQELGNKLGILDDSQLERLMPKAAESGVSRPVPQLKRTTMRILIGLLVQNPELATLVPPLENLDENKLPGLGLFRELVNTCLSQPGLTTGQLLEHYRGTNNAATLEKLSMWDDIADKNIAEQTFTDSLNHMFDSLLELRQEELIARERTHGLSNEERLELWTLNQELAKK
# Chain of GlmU (A7ZTU1 whole entry, looked up): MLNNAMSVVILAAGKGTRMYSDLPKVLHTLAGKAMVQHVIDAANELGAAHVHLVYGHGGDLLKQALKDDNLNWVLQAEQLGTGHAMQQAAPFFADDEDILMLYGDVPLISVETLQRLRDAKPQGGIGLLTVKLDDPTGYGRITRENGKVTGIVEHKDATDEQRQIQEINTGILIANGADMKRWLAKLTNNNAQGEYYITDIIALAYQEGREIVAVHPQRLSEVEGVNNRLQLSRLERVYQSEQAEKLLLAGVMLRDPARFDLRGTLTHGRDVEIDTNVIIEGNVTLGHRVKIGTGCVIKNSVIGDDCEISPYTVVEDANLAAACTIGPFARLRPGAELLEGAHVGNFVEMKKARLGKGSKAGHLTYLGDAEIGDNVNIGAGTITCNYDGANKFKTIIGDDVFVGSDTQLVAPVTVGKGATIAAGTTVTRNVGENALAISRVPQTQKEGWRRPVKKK
# Chain of DNA helicase (P0ACB1 whole entry): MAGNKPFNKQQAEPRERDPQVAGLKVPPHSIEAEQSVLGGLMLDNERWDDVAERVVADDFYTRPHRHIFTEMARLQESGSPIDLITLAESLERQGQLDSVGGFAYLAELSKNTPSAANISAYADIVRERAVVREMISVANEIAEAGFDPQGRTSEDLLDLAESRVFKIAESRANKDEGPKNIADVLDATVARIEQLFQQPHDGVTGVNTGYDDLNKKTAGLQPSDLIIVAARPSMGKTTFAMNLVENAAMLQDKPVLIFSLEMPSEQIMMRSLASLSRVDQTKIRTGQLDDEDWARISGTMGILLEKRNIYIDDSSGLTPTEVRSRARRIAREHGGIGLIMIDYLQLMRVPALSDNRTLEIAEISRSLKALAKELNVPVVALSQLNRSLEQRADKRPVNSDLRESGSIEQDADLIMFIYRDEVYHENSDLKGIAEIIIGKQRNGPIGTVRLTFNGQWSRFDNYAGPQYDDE
# Chain of DNA polymerase (P10443 whole entry): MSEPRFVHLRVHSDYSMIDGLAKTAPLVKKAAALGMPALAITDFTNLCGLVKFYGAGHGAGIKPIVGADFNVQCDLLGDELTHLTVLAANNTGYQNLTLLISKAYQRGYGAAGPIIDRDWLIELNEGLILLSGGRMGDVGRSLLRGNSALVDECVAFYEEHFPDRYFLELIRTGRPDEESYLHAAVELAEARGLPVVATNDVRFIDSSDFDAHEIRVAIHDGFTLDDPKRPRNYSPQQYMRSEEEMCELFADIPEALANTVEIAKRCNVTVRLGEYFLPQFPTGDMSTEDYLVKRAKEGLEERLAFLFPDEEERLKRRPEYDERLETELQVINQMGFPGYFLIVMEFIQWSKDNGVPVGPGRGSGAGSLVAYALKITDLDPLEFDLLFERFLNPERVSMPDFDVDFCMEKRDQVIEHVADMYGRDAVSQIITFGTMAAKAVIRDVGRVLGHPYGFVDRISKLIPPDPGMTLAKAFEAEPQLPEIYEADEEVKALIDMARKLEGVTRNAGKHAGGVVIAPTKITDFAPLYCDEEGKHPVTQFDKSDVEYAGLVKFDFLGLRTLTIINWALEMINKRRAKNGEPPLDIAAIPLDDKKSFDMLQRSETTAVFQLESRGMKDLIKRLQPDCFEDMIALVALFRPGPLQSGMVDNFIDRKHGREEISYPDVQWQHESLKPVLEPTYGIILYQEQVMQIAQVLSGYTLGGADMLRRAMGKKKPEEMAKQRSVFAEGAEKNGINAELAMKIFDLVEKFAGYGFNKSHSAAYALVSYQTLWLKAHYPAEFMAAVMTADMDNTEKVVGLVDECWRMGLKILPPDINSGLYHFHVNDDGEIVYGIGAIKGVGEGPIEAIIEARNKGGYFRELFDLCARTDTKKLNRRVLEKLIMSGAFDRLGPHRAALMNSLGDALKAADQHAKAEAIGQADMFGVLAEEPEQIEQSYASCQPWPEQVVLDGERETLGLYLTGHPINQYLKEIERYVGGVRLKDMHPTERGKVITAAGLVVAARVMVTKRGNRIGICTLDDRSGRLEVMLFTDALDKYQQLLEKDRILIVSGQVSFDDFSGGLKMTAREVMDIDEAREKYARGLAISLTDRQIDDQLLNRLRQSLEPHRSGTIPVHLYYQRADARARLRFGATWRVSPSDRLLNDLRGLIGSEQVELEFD
# Chain of DNA ligase (B1XA82 whole entry): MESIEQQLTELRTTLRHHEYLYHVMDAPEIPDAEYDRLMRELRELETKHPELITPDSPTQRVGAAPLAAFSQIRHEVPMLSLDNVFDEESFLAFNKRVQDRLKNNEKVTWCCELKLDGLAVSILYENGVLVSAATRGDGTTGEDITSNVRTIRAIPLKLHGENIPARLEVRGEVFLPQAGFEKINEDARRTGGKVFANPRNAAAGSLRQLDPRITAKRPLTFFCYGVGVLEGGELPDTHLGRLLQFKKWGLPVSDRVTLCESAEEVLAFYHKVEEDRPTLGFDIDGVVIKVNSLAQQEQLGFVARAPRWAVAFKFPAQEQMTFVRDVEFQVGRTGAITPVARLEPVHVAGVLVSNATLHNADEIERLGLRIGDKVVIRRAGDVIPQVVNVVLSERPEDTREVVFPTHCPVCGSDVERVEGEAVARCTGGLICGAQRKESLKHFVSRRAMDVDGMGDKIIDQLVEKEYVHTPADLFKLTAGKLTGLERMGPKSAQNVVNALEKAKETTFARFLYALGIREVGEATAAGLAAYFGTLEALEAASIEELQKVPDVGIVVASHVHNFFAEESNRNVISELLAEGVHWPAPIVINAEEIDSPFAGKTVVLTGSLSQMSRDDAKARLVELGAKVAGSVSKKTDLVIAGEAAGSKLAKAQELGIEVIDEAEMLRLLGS
# Chain of MurC (C4ZRI6 whole entry, looked up): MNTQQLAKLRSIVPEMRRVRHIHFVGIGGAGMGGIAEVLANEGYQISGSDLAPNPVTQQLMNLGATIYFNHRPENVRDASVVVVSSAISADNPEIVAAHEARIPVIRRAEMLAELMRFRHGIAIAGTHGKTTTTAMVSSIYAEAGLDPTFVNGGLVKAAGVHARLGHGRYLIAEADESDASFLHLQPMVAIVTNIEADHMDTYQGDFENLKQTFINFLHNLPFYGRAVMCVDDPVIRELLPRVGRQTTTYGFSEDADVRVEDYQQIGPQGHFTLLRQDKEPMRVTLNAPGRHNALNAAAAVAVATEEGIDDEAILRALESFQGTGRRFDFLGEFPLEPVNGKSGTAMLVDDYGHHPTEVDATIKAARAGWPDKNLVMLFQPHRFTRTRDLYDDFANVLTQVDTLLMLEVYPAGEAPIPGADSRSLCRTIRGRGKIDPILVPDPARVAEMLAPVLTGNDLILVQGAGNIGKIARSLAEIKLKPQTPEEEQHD
# Chain of Guanlyate kinase (Q0TBG1 whole entry): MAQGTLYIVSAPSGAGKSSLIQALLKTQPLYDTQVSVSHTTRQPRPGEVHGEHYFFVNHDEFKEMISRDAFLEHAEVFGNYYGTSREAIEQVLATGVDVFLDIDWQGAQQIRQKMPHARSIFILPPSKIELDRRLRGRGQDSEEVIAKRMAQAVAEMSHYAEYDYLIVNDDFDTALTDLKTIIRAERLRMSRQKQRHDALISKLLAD
Compound,relative enzymatic activity (DNA gyrase),relative enzymatic activity (DNA helicase),relative enzymatic activity (DNA ligase),relative enzymatic activity (DNA polymerase),relative enzymatic activity (DNA primase),relative enzymatic activity (GlmU),relative enzymatic activity (Guanlyate kinase),relative enzymatic activity (MurA),relative enzymatic activity (MurD),relative enzymatic activity (MurF),relative enzymatic activity (RNA polymerase),relative enzymatic activity (MurC)
Cn1sccc1=O,0.437 ± 0.62,0.607 ± 0.19,1 ± 0.053,1 ± 0.17,0.8591 ± 0.0028,0.622 ± 0.045,0.903 ± 0.084,0.0867 ± 0.0083,0.579 ± 0.4,0.968 ± 0.27,0.847 ± 0.097,–
CON=C(C(=O)N[C@@H]1C(=O)N2C(C(=O)O)=C(CSc3nc(=O)c(O)nn3C)CS[C@H]12)c1csc(N)n1,0.722 ± 0.42,0.448 ± 0.015,0.961 ± 0.042,1.05 ± 0.24,0.8 ± 0.022,0.861 ± 0.055,0.984 ± 0.11,0.0646 ± 0.0061,0.568 ± 0.39,0.955 ± 0.25,0.524 ± 0.35,0.751 ± 0.23
O=C1NCCN1c1ncc([N+](=O)[O-])s1,0.684 ± 0.55,0.564 ± 0.22,0.852 ± 0.12,1.16 ± 0.25,0.839 ± 0.018,0.982 ± 0.011,0.863 ± 0.052,0.658 ± 0.11,0.628 ± 0.47,0.389 ± 0.55,0.792 ± 0.11,–
O=C(NO)c1cn(-c2cccc(C(=O)N3CCC4(CC3)C(=O)NCN4c3ccccc3)c2)nn1,≤ 0,0.0673 ± 0.0027,0.205 ± 0.025,0.00452 ± 0.00034,≤ 0,0.656 ± 0.088,≤ 0,0.245 ± 0.072,0.36 ± 0.22,0.634 ± 0.13,0.00747 ± 0.0021,0.552 ± 0.15
Cc1nnc(SCC2=C(C(=O)O)N3C(=O)[C@@H](NC(=O)Cn4cnnn4)[C@H]3SC2)s1,0.719 ± 0.43,0.348 ± 0.37,0.987 ± 0.14,1.17 ± 0.26,0.792 ± 0.035,0.995 ± 0.059,0.9645 ± 0.0053,0.137 ± 0.029,0.604 ± 0.41,0.96 ± 0.22,0.862 ± 0.057,0.988 ± 0.078
COC1(NC(=O)C2SC(=C(C(N)=O)C(=O)O)S2)C(=O)N2C(C(=O)O)=C(CSc3nnnn3C)CSC21 (stereo not drawn),0.705 ± 0.46,0.463 ± 0.027,1.47 ± 0.23,1.18 ± 0.25,0.683 ± 0.18,0.99 ± 0.066,0.994 ± 0.02,0.0627 ± 0.021,0.618 ± 0.43,0.974 ± 0.2,0.871 ± 0.07,0.978 ± 0.098
CCC1OC(=O)C(C)C(OC2CC(C)(OC)C(O)C(C)O2)C(C)C(OC2OC(C)CC(N(C)C)C2O)C(C)(O)CC(C)CN(C)C(C)C(O)C1(C)O (stereo not drawn),1.09 ± 0.048,0.601 ± 0.15,1.06 ± 0.2,1.11 ± 0.15,0.712 ± 0.2,1.09 ± 0.14,1.04 ± 0.034,0.766 ± 0.061,0.572 ± 0.39,0.964 ± 0.17,0.843 ± 0.027,0.998 ± 0.082
CCn1cc(C(=O)O)c(=O)c2cc(F)c(N3CCNCC3)nc21,0.00427 ± 0.006,0.582 ± 0.19,1.03 ± 0.25,0.579 ± 0.52,0.684 ± 0.19,1 ± 0.017,0.761 ± 0.07,0.839 ± 0.13,0.573 ± 0.39,0.982 ± 0.23,0.833 ± 0.03,0.948 ± 0.15
CC(C)CCCC(=O)N[C@@H](CCNCS(=O)(=O)O)C(=O)N[C@H](C(=O)N[C@@H](CCNCS(=O)(=O)O)C(=O)N[C@H]1CCNC(=O)[C@H]([C@@H](C)O)NC(=O)[C@H](CCNCS(=O)(=O)O)NC(=O)[C@H](CCNCS(=O)(=O)O)NC(=O)[C@H](CC(C)C)NC(=O)[C@H](CC(C)C)NC(=O)[C@H](CCNCS(=O)(=O)O)NC1=O)[C@@H](C)O,0.555 ± 0.027,0.608 ± 0.27,1.01 ± 0.41,1.14 ± 0.27,0.8249 ± 0.007,1.0459 ± 0.00074,0.666 ± 0.056,0.723 ± 0.12,0.585 ± 0.35,0.903 ± 0.13,0.813 ± 0.041,1.16 ± 0.21
CC(C)(C)CC(C)(C)c1ccc(OCCOCC[N+](C)(C)Cc2ccccc2)cc1.[Cl-],0.0482 ± 0.068,0.0168 ± 0.00082,0.917 ± 0.17,0.4 ± 0.06,0.709 ± 0.21,0.121 ± 0.031,0.439 ± 0.06,0.0623 ± 0.0083,0.114 ± 0.033,0.193 ± 0.035,0.838 ± 0.16,0.398 ± 0.28
CN(C)c1cc(CNCC(C)(C)C)c(O)c2c1C[C@H]1C[C@H]3[C@H](N(C)C)C(=O)[C@H](C(N)=O)C(=O)[C@@]3(O)C(=O)[C@@H]1C2=O,0.256 ± 0.0049,0.355 ± 0.04,0.862 ± 0.018,1.09 ± 0.3,0.671 ± 0.07,0.9877 ± 0.0037,0.49613 ± 0.0003,0.133 ± 0.025,0.578 ± 0.38,1.23 ± 0.068,0.289 ± 0.1,–
COC1(NC(=O)CSCC#N)C(=O)N2C(C(=O)[O-])=C(CSc3nnnn3C)CSC21.[Na+] (stereo not drawn),0.762 ± 0.27,0.259 ± 0.32,1.42 ± 0.28,1.16 ± 0.3,0.669 ± 0.18,1.12 ± 0.035,0.746 ± 0.076,0.167 ± 0.022,0.706 ± 0.47,1.01 ± 0.2,0.839 ± 0.031,1.59 ± 0.09
NC(C(=O)NC1C(=O)N2C(C(=O)O)=C(Cl)CSC12)c1ccccc1 (stereo not drawn),1.09 ± 0.06,0.441 ± 0.046,1.07 ± 0.039,1.38 ± 0.51,0.74 ± 0.23,0.982 ± 0.015,1.04 ± 0.088,0.0755 ± 0.013,0.58 ± 0.4,0.945 ± 0.26,0.971 ± 0.085,0.944 ± 0.023
NCc1ccccc1CC(=O)NC1C(=O)N2C(C(=O)O)=C(CSc3nnnn3CC(=O)O)CSC12 (stereo not drawn),1.03 ± 0.026,0.487 ± 0.014,1.19 ± 0.037,1.38 ± 0.51,0.683 ± 0.18,1.05 ± 0.23,0.988 ± 0.13,0.08776 ± 0.00022,0.581 ± 0.39,0.979 ± 0.2,0.979 ± 0.23,–
CN(C)CCC=C1c2ccccc2COc2ccc(CC(=O)O)cc21.Cl,0.496 ± 0.7,0.368 ± 0.047,0.922 ± 0.04,1.08 ± 0.18,0.755 ± 0.041,0.899 ± 0.041,0.935 ± 0.11,0.616 ± 0.29,0.566 ± 0.38,1.1 ± 0.024,0.7995 ± 0.0059,0.905 ± 0.018
CCC(C)CCCCC(=O)NC(CCN)C(=O)NC(C(=O)NC(CCN)C(=O)NC1CCNC(=O)C(C(C)O)NC(=O)C(CCN)NC(=O)C(CCN)NC(=O)C(CC(C)C)NC(=O)C(Cc2ccccc2)NC(=O)C(CCN)NC1=O)C(C)O.O=S(=O)(O)O (stereo not drawn),1.09 ± 0.019,0.653 ± 0.23,0.982 ± 0.031,1.36 ± 0.48,0.688 ± 0.15,1.037 ± 0.0054,0.9729 ± 0.0096,0.649 ± 0.024,0.639 ± 0.43,0.894 ± 0.25,0.892 ± 0.046,0.986 ± 0.057
